Compound activity deposited in PubChem by National Center for Advancing Translational Sciences (NCATS).
In the library only some 7.5% were active in any assay of this set; here they are far more common.
NPC1 prom act = activators of NPC1 promoter. Huh7 NPC1 promoter luciferase reporter, 24 h. Potency, µM (series often up to 9.22 µM), for inactives: top-dose activation, usual class: activators. hit rate 2.4% among 320,000. AID 485313; further: % of control where 0% means no effect; nearly all actives have a fitted effect of over 60% in size
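Cells: Huh7 expressing luciferase under the NPC1 promoter, 1500/well. Seeded 2 h, compound added, incubated 24 h at 37 °C. Luciferase reagent, 10 min ambient, then luminescence.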
ELG1 genotoxic = inducers of genotoxicity in HEK293T ELG1-luciferase cells; Potency, µM (doses to about 46 µM), inactives show top-dose activity change, positive = activation, most hits filed as activators; AID 504466; HEK293T ELG1-luciferase reporter, luminescence, 16 h; hit rate 1.3% among 330,000; further: % of control where 0% means no effect; nearly all actives have a fitted effect of over 60% in size
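Screening used a luciferase reporter fused to human ELG1 in HEK293T cells. Luminescence was read on a CCD plate imager after 16 hr exposure and 30 min ONE-Glo incubation.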
FLuc counter = inhibits or activates purified firefly luciferase, miR-21 counter-screen; P08659; purified FLuc, Km substrates, luminescence inhibition; Potency, µM (titrated, usually from 57.5 µM), without a hit: at the top dose activity change, negative = inhibition, most hits filed as inhibitors; hit rate 6.9% among 360,000;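 further: plate controls were vehicle for no effect and reference inhibitor for full effect; nearly all actives have a fitted effect of over 55% in size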
Target sequence (P08659 whole entry, looked up): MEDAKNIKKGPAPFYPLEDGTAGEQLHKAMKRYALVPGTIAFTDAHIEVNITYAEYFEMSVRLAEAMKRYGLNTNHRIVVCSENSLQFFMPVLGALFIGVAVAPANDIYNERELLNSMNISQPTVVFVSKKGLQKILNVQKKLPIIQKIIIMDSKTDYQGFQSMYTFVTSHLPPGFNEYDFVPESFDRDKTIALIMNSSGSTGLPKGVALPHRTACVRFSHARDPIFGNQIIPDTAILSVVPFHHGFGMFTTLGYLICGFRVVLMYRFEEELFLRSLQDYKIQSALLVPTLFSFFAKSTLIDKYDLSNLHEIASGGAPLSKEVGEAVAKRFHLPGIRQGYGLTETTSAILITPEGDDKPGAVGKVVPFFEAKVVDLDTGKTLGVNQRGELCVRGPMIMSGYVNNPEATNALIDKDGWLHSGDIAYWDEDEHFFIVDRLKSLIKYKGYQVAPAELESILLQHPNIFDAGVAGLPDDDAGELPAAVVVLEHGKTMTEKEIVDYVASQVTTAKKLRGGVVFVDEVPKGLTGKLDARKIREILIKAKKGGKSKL
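Purified P. pyralis luciferase (10nM final) with 10uM D-luciferin and 10uM ATP (Km levels) in 50mM Tris acetate pH 7.5, 10mM Mg acetate, 0.01% Tween-20, 0.05% BSA; qHTS 6-point titration, ~60 µM downward; luminescence read.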
SMN2 splice up = increases expression of the SMN2 splice variant. hit rate 2.8% among 210,000. HEK293 SMN2-luciferase splicing reporter, luminescence, 30-36 h. Potency, µM (doses to about 46.1 µM), for inactives: at the highest dose activity change, positive = activation, hits mostly activators; further: % of control where 0% means no effect; nearly all actives have a fitted effect of over 55% in size
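HEK293 cells carry an SMN2 […]–luciferase reporter in which exon 7 inclusion puts luciferase in frame. Cells were plated 10-12 h before compound addition, then incubated 30-36 h at 37C. ONE-Glo luminescence was read; sodium butyrate at 4.5 mM final served as control.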
Luc counter = Kinase-Glo luciferase inhibition (counter-screen). Kinase-Glo luciferase, ATP luminescence, 8 min. hit rate 0.28% among 200,000. Q27757. AID 1379. Potency, µM (doses to about 38.3 µM), inactives show at the top dose activity change, negative = inhibition, usual class: inhibitors; further: on the % scale 0 is the no-effect control and ±100 the full control effect; nearly all actives have a fitted effect of over 60% in size
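Compounds were added to a substrate mix at pH 7.2 (50 mM imidazole, 10 uM ATP, within the enzyme's linear range), followed by Kinase-Glo detection reagent; luminescence was measured after 8 minutes at ambient temperature.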
Rab9 promoter act = activators of Rab9 promoter; Huh7 Rab9 promoter-luciferase reporter, luminescence, 24 h; Potency, µM (titrated, usually from 9.22 µM), inactives show at the top dose activation, negative = inhibition, most hits filed as activators; hit rate 2.8% among 320,000; AID 485297; further: % of control where 0% means no effect; nearly all actives have a fitted effect of over 60% in size
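Luciferase signal after 10 min detection reagent at ambient indicates Rab9 promoter upregulation; stably transfected Huh7 cells were treated 24 h with compound in DMSO at 37 °C, 5% CO2.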
Starred values were filed as active, the others as inactive; ? = inconclusive; . = no result shown. The call rests on the fitted dose curve; in most records, active means well fitted curve in the direction sought with a large enough effect; inconclusive means small, poorly fitted or top-dose-only effect, or another doubt; inactive means no such curve, though single readings can be large; an effect the other way counts as inactive or inconclusive. Potency means the concentration at half of the fitted maximal effect.

SMILES	NPC1 prom act	ELG1 genotoxic	FLuc counter	SMN2 splice up	Luc counter	Rab9 promoter act
COc1ccc(OC)c(S(=O)(=O)NCCc2sc(-c3cccnc3)nc2C)c1	.	.	4%	.	.	.
CCOc1ccc(N=Cc2c(O)c3ccccc3oc2=O)cc1	-1%	9%	0.85µM*	-6%	?	-1%
Nc1ccc(NC(=O)c2ccc(C(=O)Nc3ccc(N)cc3)cc2)cc1	14%	-1%	-1%	.	.	19%
O=C1CN(c2nc(-c3cccnc3)nc3sc4c(c23)CCCC4)CCN1	0%	-2%	?	?	7%	-3%
CCN(CC)S(=O)(=O)c1cccc(C(=O)N/N=C/c2cccc(O)c2O)c1	-7%	?	8.5µM*	-67%	1%	-2%
O=C(O)c1ccc(/C=N\Nc2ccc(S(=O)(=O)N3CCOCC3)cc2[N+](=O)[O-])cc1	1%	3%	-3%	.	.	-3%
CCC(=O)Nc1nnc(/C=C/c2ccc(OC)cc2)s1	?	14%	6µM*	.	.	?
CCc1c(C(=O)N2CCCN(C)CC2)csc1C	0%	1%	-1%	.	.	-2%
C[C@@H](C(=O)NCc1cccc2ccccc12)[C@H]1C[C@]1(C)[C@H](NC(=O)OCc1ccccc1)c1ccccc1	.	.	.	-22%	1%	.
Nc1nc(-c2ccc3c(c2)NC(=O)CO3)cs1	-1%	?	-10%	-39%	5%	3%
Cc1nc(-c2ccccc2)sc1-c1ccn[nH]1	1.4µM*	2.6µM*	1.5µM*	7.9µM*	-3%	2.8µM*
O=C(COC(=O)c1ccccc1F)NC1CC1	-3%	2%	-15%	.	.	-3%
CCn1cc(CNCc2cn(C)nc2-c2ccc(C3CCCCC3)cc2)cn1	-2%	0%	15µM*	.	.	-2%
CN(C)C(=O)c1ccc(NC(=O)c2cncc(Br)c2)cc1	17%	-4%	?	?	-20%	22%
CCn1cc(CNC(=O)c2cc(-c3ccc(C)c(C)c3)nc3ccccc23)c(C)n1	.	.	2.4µM*	12%	.	.
CCN(CC)C(=O)Cn1cc(C(=O)C(=O)Nc2ccc3c(c2)OCCO3)c2ccccc21	30%	-1%	3.4µM*	.	.	?
Cc1ccc(OCCSc2nc3ccccc3n2CC(=O)N2CCOCC2)cc1	.	.	-10%	.	.	.
Nc1ccccc1Nc1cc(-c2ccccc2)nn1-c1ccccc1	10%	8%	17µM*	12%	-2%	16%
CCc1ccc2c(Cl)c(C(=O)N/N=C/c3c[nH]c4ccccc34)sc2c1	3%	-1%	19µM*	-13%	-3%	4%
COc1cc(OC)cc(-n2c(=O)c3sccc3n(Cc3ccc(F)cc3)c2=O)c1	.	.	-3%	0%	.	.
O=C(CSc1ccc(-c2ccccn2)nn1)Nc1ccc(F)c(F)c1	-1%	?	13µM*	.	.	-10%
Cc1cccc(-c2cc(C(=O)N3CCCc4ccccc43)c3ccccc3n2)c1	0%	1%	12µM*	.	.	2%
O=c1[nH]c(N/N=C/c2ccc(O)cc2)nc2ccccc12	?	21µM*	11µM*	22µM*	0%	2.2µM*
CC(C)NC(=O)CCC(=O)N1Cc2ccccc2Oc2ncccc21	.	.	2%	.	.	.
Cc1cc(/C=C2/SC(=O)N(CC(=O)N3CCOCC3)C2=O)c(C)n1-c1ccccc1F	3.5µM*	?	0.38µM*	11µM*	-3%	1.6µM*
O=C(CSc1nnc(-c2ccccc2Cl)o1)N1CCOCC1	2.2µM*	?	19µM*	.	.	3.5µM*
Cc1cc(C)c(C)c(OCC(=O)O/N=C(\N)c2ccccn2)c1	0%	0%	-9%	-10%	-2%	-4%
Cc1nc2ccccc2c2c1C(=O)N(c1cccc(C(=O)O)c1)C2=O	1%	4%	-18%	17%	9%	-4%
Cn1nc(C(F)(F)F)c(/C=N/OC(=O)c2ccccc2)c1Cl	-2%	1%	?	-6%	-1%	-7%
Cc1cc(C(=O)O)ccc1-c1ccc(CO)o1	3%	15%	27µM*	1%	3%	10%
